Laboratory results from PMC11984502, “A stress-responsive p38 signaling axis in choanoflagellates” (RSC Chemical Biology, 2025).
Whole data set: some 1,200 compounds, median “% viability” near 1, cut for the lowest 2% near 0.27. For the sample, the lowest values were picked, then their nearest neighbours and some compounds at random. The numbers are fractions of the control, whatever unit the source prints.

Tested on: S. rosetta (SrEpac culture)
Conditions: flow cytometry, 24 h, high-nutrient medium; 10 µM

Structure (SMILES)	% viability
CCCc1cc(-c2cncc(OCC(N)Cc3c[nH]c4ccccc34)c2)cc2c(C)n[nH]c12 (stereo not shown) [KMS_217]	0
